Compound activity deposited in PubChem by ICCB-Longwood Screening Facility, Harvard Medical School.
This excerpt belongs to a sample that is enriched for hits.
Ba CapD inh – blocks the Bacillus anthracis CapD enzyme. purified CapD enzyme, fluorescence intensity read-out; stronger effect = lower value. z-score (test concentration not listed). hit rate 0.23% among 140,000. AID 492967; in the data active means z-score mostly below about -2.9, no sharp cut-off; inactive means mostly above about -1.9
Numbers stand for hits.

How did O=C(O)CN1C(=O)/C(=C\c2cc([N+](=O)[O-])cc(Br)c2O)SC1=S do in these assays?
Ba CapD inh: -7.9

What do the screens show for `O=C(N=Nc1c(O)[nH]c2ccccc12)C(O)c1ccccc1` (stereo not drawn)?
Ba CapD inh: inactive

Results for CSc1sc2ccccc2[n+]1C ?
Ba CapD inh: inactive

Results for COc1cc(C=C(C#N)C#N)ccc1O ?
Ba CapD inh: -4.3

Results for CCOC(=O)c1ccccc1S(N)(=O)=O ?
Ba CapD inh: inactive

What do the screens show for `CC[n+]1c(/C=C/N(C)c2ccccc2)sc2ccc(OC)cc21`?
Ba CapD inh: inactive

Results for Cc1ccc(/C(N)=N/OC(=O)Oc2ccccc2)cc1 ?
Ba CapD inh: inactive

What do the screens show for `COc1ccc(N(C(C)=O)S(=O)(=O)c2cc(OC)ccc2OC)cc1`?
Ba CapD inh: inactive

What do the screens show for `O=c1[nH]c(O)c(/C=N/Nc2ccccc2)c(=O)[nH]1`?
Ba CapD inh: inactive

Results for Cc1cc(/C=C2\C(=O)NC(=S)N(c3ccc(F)cc3)C2=O)c(C)n1-c1ccccc1 ?
Ba CapD inh: inactive

Results for N#CCC(=O)c1cccs1 ?
Ba CapD inh: inactive

What do the screens show for `CCOC(=O)c1cc2ccccc2cc1O`?
Ba CapD inh: inactive

What do the screens show for `O=C1/C(=C/c2cc([N+](=O)[O-])cc(Br)c2O)SC(=S)N1c1ccc([N+](=O)[O-])cc1`?
Ba CapD inh: inactive

What do the screens show for `OCC1OC(Nc2ccccn2)C(O)C(O)C1O` (stereo not drawn)?
Ba CapD inh: inactive

How did CSc1nsc2nc(=O)c(/C=C3\C=CC(=O)C(O)=C3)c(N)n12 do in these assays?
Ba CapD inh: -4.5

What do the screens show for `Cc1ccc(-n2nc3c(c2NC(=O)c2cc(Br)ccc2Cl)CS(=O)(=O)C3)c(C)c1`?
Ba CapD inh: inactive

What do the screens show for `Cc1ccc(Sc2ccc(C(=O)O)cc2NC=O)cc1`?
Ba CapD inh: inactive

How did O=C(c1ccco1)N1CCN(S(=O)(=O)c2cc(Cl)c(Cl)s2)CC1 do in these assays?
Ba CapD inh: inactive

What do the screens show for `CC1(C)CC(O)c2ccccc2O1` (stereo not drawn)?
Ba CapD inh: inactive

What do the screens show for `CSC1=NSC2=NC(=O)/C(=C\c3ccc(-c4ccccc4)o3)C(=N)N12`?
Ba CapD inh: inactive

Results for COc1ccc(N(C(=O)c2ccncc2)S(=O)(=O)c2ccc(OC)c(OC)c2)cc1 ?
Ba CapD inh: -5.6

How did O=C1OC(c2ccccc2)=N/C1=C\C=C\c1ccccc1 do in these assays?
Ba CapD inh: inactive

What do the screens show for `CC[n+]1c(/C=C2/C=C(C)CC(C)C2)sc2ccccc21` (stereo not drawn)?
Ba CapD inh: inactive

What do the screens show for `O=C(CCS(=O)(=O)c1ccccc1)Nc1ccc2c(c1)OCCO2`?
Ba CapD inh: inactive

Results for O=C(O)CN1C(=O)/C(=C\c2ccc(-c3ccc([N+](=O)[O-])cc3Cl)o2)SC1=S ?
Ba CapD inh: inactive

Results for Cc1c(Br)c([N+](=O)[O-])nn1CC(=O)Nc1cc(Oc2cccnc2)cc([N+](=O)[O-])c1 ?
Ba CapD inh: inactive

What do the screens show for `Cc1ccc(-c2nn[nH]n2)cc1`?
Ba CapD inh: inactive

What do the screens show for `CCN(CC)C(=O)COc1ccc2c(-c3ccccc3)cc(=O)oc2c1C`?
Ba CapD inh: inactive

What do the screens show for `CCOc1ccc(C2Nc3ccccc3C(C)(C)O2)cc1OC` (stereo not drawn)?
Ba CapD inh: inactive

How did COc1ccc(CCNC(=O)c2c(C)cc(=O)oc2C)cc1OC do in these assays?
Ba CapD inh: inactive

Results for O=C1N=c2ccccc2=C1N=Nc1c(O)[nH]c2ccccc12 ?
Ba CapD inh: inactive

What do the screens show for `CCOc1ccc(C=C(C#N)C#N)cc1`?
Ba CapD inh: inactive

What do the screens show for `CC(=O)Nc1ccc(N/C(C)=C/C(=O)c2cccnc2)cc1`?
Ba CapD inh: -4.06

Results for CCOC(=O)C1CCN(C(=O)C2c3ccccc3C(=O)N3CCc4ccccc4C23)CC1 (stereo not drawn) ?
Ba CapD inh: inactive

How did COc1ccc(CC2c3cc(OC)c(OC)cc3CCN2C(=S)Nc2ccc(Cl)cc2C)cc1OC (stereo not drawn) do in these assays?
Ba CapD inh: inactive

How did C[n+]1c(/C=C/Nc2ccccc2)sc2ccccc21 do in these assays?
Ba CapD inh: -4.36

How did Cc1ccc(OC(=O)OCSc2nn[nH]n2)cc1 do in these assays?
Ba CapD inh: -7.11

What do the screens show for `O=C1NCC(O)=C1/C=N/Nc1ccccc1`?
Ba CapD inh: -4.44

Results for CCOC(=O)CC(=O)NNC(=O)CCc1c[nH]c2ccccc12 ?
Ba CapD inh: inactive

How did Cc1c(-c2csc(-c3ccno3)n2)sc2ccccc12 do in these assays?
Ba CapD inh: -3.5

How did COc1ccc(N/C(C)=C/C(=O)c2ccccc2)cc1 do in these assays?
Ba CapD inh: inactive

What do the screens show for `COc1ccc(/C=C(\C#N)C(N)=O)cc1OC`?
Ba CapD inh: inactive

Results for CCOc1cc2c(cc1OCC)C1C(C(=O)N3CCCC3)c3ccccc3C(=O)N1CC2 (stereo not drawn) ?
Ba CapD inh: inactive

How did CCOC(=O)c1cccc(O)c1O do in these assays?
Ba CapD inh: -2.7

What do the screens show for `FC(F)(F)c1cccc(CON/C=N\c2ncnc3sccc23)c1`?
Ba CapD inh: inactive

What do the screens show for `Cc1ccc(/C=C2\N=C(c3ccccc3)OC2=O)o1`?
Ba CapD inh: inactive

Results for CCOC(=O)c1ccc(NC(=O)CSc2nc3ccc(N4CCOCC4)cc3c(=O)n2Cc2ccccc2)cc1 ?
Ba CapD inh: inactive

What do the screens show for `Cc1c(-c2csc(CS(=O)(=O)C(C)(C)C)n2)sc2ccccc12`?
Ba CapD inh: inactive

What do the screens show for `O=C(O)c1ccc(NC2OC(CO)C(O)C2O)cc1` (stereo not drawn)?
Ba CapD inh: -6.54

How did COc1ccc(OCCBr)cc1 do in these assays?
Ba CapD inh: inactive

How did COc1ccc(-c2ccnc3nc(SC/C=C/c4ccccc4)nn23)cc1 do in these assays?
Ba CapD inh: inactive

How did COCCNC(=S)c1ccc(N(C)C)cc1 do in these assays?
Ba CapD inh: -4.89

Results for CCCN1C/C(=C/c2ccsc2)C(=O)/C(=C/c2ccsc2)C1 ?
Ba CapD inh: -4.72

What do the screens show for `C[n+]1c(COc2ccccc2O)sc2ccccc21`?
Ba CapD inh: inactive

Results for CCOc1ccc(C(=O)NNC(=O)OCC(C)c2ccccc2)cc1 (stereo not drawn) ?
Ba CapD inh: inactive

What do the screens show for `CC(N=CC1=C(O)CNC1=O)c1ccccc1` (stereo not drawn)?
Ba CapD inh: inactive

What do the screens show for `CCOc1cc2c(cc1OCC)C1C(C(=O)N3CCCCC3)c3ccccc3C(=O)N1CC2` (stereo not drawn)?
Ba CapD inh: -5.9

How did CC(=O)Oc1ccc(/C=C2/C(=N)N3C(=NC2=O)SN=C3SC(C)C)cc1 do in these assays?
Ba CapD inh: inactive

How did COc1ccc(S(=O)(=O)N(C)c2ccc(C(N)=O)cc2)cc1OC do in these assays?
Ba CapD inh: inactive

How did COc1cc(C(=O)N(C)c2ccccc2)cc(OC)c1OC do in these assays?
Ba CapD inh: inactive

Results for CCN1CCN(CCCNC(=O)CC2Oc3ccc(C)cc3NC2=O)CC1 (stereo not drawn) ?
Ba CapD inh: inactive

Results for O=c1[nH]c2ccccc2n1CCCCl ?
Ba CapD inh: inactive

How did Cc1nc2ccn(Cc3ccco3)c(=O)c2cc1C(=O)NCc1ccco1 do in these assays?
Ba CapD inh: inactive
